Assay results reported in the supplement of paper PMC10849652.
The full data set covers some 8,800 targets. This sample favours those with a hit. About 0.5% of all pairs of compound and target were hits.

Assays:
Assay in all cases: log2 fold change, soluble protein after heating vs DMSO (PISA); higher = thermal stabilisation; K562 lysate, 10 uM; active = over 0.2 and 3.5 SD of the protein, either way, in both replicates (recomputed)
ralimetinib = compound: CC(C)(C)Cn1c(N)nc2ccc(-c3[nH]c(C(C)(C)C)nc3-c3ccc(F)cc3)nc21 [ralimetinib]
How it was run: (§1)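 To prepare the extract, K562 pellets were dounce-homogenised in PBS pH 7.4 with 1 mM MgCl2, giving crude material at 1 mg/mL protein. This was treated with 10 μM compound for 30 min, then heated in aliquots for 3 min over 48°C-58°C before pooling and addition of NP-40 to 0.5% at 4°C. Centrifugation at 21,000xg for 90 min left soluble protein in the supernatant, which TMTpro 16plex LC-MS/MS quantified with equalised channel sums. Results are log-two fold changes in thermal stability compared with solvent controls, from duplicates.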

[1] = compound: CC(C)(O)CC(=O)NCCn1ccc2ncnc(Nc3ccc(Oc4cccc(C(F)(F)F)c4)c(Cl)c3)c21
How it was run: as §1

[2] = compound: CC(C)C1=C2N=C(C=C(N2N=C1)NCC3=CC=CC=C3)NCCCCCCN
How it was run: as §1

[3] = compound: CC1=C(C2=C(C=C1)C(=O)C3=CC=CC=C3N2CCCN)C
How it was run: as §1

[4] = compound: CC1=C(C=C(C=C1)NC(=O)C2=CC(=CC=C2)C(C)(C)C#N)NC3=CC4=C(C=C3)N=CN(C4=O)C
How it was run: as §1

[5] = compound: CC1=C(C=C(C=C1)NC(=O)C2=CC(=CC=C2)N(C)C)NC(=O)C3=CC=C(C=C3)O
How it was run: as §1

vemurafenib = compound: CCCS(=O)(=O)Nc1ccc(F)c(C(=O)c2c[nH]c3ncc(-c4ccc(Cl)cc4)cc23)c1F [vemurafenib]
How it was run: as §1

[6] = compound: CC[C@@H]1C(=O)N(C)c2cnc(Nc3ccc(C(=O)NC4CCN(C)CC4)cc3OC)nc2N1C1CCCC1
How it was run: as §1

[7] = compound: CCn1c(C(=O)N(C2CC2)C2CC2)cc2c3c(ncn3C)c(Nc3cc(C)n(C)n3)nc21
How it was run: as §1

saracatinib = compound: CN1CCN(CCOc2cc(OC3CCOCC3)c3c(Nc4c(Cl)ccc5c4OCO5)ncnc3c2)CC1 [saracatinib]
How it was run: as §1

sotrastaurin = compound: CN1CCN(c2nc(C3=C(c4c[nH]c5ccccc45)C(=O)NC3=O)c3ccccc3n2)CC1 [sotrastaurin]
How it was run: as §1

[8] = compound: CC(=O)c1cnc2ccc(-c3cc(Cl)c(O)c(Cl)c3)nc2c1N[C@H]1CC[C@H](CN(C)C)CC1
How it was run: as §1

[9] = compound: CC1=C(C(CC(=O)N1)C2=CC=C(C=C2)C(F)(F)F)C(=O)NC3=C(C=C4C(=C3)C=NN4)F
How it was run: as §1

[10] = compound: CC1=CC=C(C=C1)SC2=C3C=C(SC3=CN=C2)C(=O)N
How it was run: as §1

[11] = compound: CCCS(=O)(=O)Nc1ccc(F)c(C(=O)c2c[nH]c3ncc(Cl)cc23)c1F
How it was run: as §1

volasertib = compound: CC[C@@H]1C(=O)N(C)c2cnc(Nc3ccc(C(=O)N[C@H]4CC[C@H](N5CCN(CC6CC6)CC5)CC4)cc3OC)nc2N1C(C)C [volasertib]
How it was run: as §1

[12] = compound: CCn1cc(-c2ccnc3[nH]c(-c4cccc(CN(C)C)c4)cc23)c(-c2ccc(NC(=O)N(C)C)cc2)n1
How it was run: as §1

[13] = compound: CN1CCC(CNc2ccc3ncc(-c4cccc(OC(F)(F)F)c4)n3n2)CC1
How it was run: as §1

ibrutinib = compound: C=CC(=O)N1CCC[C@@H](n2nc(-c3ccc(Oc4ccccc4)cc3)c3c(N)ncnc32)C1 [ibrutinib]
How it was run: as §1

barasertib = compound: CCN(CCCOc1ccc2c(Nc3cc(CC(=O)Nc4cccc(F)c4)[nH]n3)ncnc2c1)CCOP(=O)(O)O [barasertib]
How it was run: as §1

Measured: log2 fold change

NUDT6 (UniProt P53370)
Chain of UniProt P53370 (P53370 whole entry, looked up): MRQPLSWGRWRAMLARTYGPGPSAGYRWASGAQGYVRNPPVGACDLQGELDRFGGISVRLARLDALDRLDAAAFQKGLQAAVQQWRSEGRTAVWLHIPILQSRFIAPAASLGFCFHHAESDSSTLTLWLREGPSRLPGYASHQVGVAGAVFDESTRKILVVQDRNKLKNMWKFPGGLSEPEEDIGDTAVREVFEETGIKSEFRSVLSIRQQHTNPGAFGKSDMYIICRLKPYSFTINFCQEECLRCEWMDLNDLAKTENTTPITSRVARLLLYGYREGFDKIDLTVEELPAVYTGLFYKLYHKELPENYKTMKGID
inactive: ralimetinib 0.065 | [1] -0.033 | [2] 0.054 | [3] 0.169 | [4] 0.011 | [5] -0.042 | vemurafenib 0.022 | [6] 0.091 | [7] -0.085 | saracatinib 0.05 | sotrastaurin -0.033

MTHFD1 (UniProt V9GZ32)
inactive: [8] 0.045 | [9] -0.18 | [10] 0.088 | [11] 0.008 | volasertib -0.145

MUC5AC (UniProt P98088)
inactive: ralimetinib -0.067 | [1] 0.06 | [9] 1.44 | [5] 0.041 | [7] 0

PAGE2B (UniProt Q5JRK9)
Chain of UniProt Q5JRK9 (Q5JRK9 whole entry, looked up): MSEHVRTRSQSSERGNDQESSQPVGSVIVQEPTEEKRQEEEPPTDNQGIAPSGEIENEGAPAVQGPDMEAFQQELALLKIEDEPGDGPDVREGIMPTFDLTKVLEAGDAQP
inactive: [8] -0.049 | ralimetinib -0.024 | [1] -0.032 | [2] -0.054 | [9] 0.023 | [3] 0.044 | [4] -0.003 | [5] 0.238 | [10] 0.022 | vemurafenib 0.008 | [11] -0.056 | [6] -0.027 | volasertib -0.013 | [7] -0.008 | [12] -0.034 | [13] -0.239 | saracatinib 0.176 | sotrastaurin 0.05

NUB1 (UniProt H7C5N1)
inactive: ralimetinib 0.133 | [1] -0.146 | [5] -0.131 | [7] 0.312

NFAT5 isoform 4 (UniProt O94916)
inactive: ibrutinib -0.016 | [4] 0.088 | barasertib -0.039 | sotrastaurin 0

NOCT (UniProt Q9UK39)
Chain of UniProt Q9UK39 (Q9UK39 whole entry, looked up): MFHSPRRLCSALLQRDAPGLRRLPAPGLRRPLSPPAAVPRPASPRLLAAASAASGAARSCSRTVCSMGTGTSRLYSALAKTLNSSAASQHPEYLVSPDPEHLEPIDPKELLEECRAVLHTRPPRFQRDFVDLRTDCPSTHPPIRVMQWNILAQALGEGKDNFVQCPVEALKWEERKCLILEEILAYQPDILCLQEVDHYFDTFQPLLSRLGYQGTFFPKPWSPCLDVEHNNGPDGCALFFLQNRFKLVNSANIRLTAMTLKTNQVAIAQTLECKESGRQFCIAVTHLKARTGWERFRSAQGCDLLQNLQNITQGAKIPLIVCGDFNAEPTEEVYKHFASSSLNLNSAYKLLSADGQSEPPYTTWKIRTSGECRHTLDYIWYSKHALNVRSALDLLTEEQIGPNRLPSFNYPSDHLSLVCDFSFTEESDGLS
inactive: [8] 0.001 | ralimetinib 0.068 | [1] -0.06 | [2] 0.014 | [9] 0.004 | [3] 0.114 | [4] -0.012 | [5] -0.066 | [10] 0.064 | [11] -0.04 | [6] 0 | volasertib 0.02 | [7] 0.004 | saracatinib -0.103 | sotrastaurin -0.073

ORC3 (UniProt Q9UBD5)
Chain of UniProt Q9UBD5 (Q9UBD5 whole entry, looked up): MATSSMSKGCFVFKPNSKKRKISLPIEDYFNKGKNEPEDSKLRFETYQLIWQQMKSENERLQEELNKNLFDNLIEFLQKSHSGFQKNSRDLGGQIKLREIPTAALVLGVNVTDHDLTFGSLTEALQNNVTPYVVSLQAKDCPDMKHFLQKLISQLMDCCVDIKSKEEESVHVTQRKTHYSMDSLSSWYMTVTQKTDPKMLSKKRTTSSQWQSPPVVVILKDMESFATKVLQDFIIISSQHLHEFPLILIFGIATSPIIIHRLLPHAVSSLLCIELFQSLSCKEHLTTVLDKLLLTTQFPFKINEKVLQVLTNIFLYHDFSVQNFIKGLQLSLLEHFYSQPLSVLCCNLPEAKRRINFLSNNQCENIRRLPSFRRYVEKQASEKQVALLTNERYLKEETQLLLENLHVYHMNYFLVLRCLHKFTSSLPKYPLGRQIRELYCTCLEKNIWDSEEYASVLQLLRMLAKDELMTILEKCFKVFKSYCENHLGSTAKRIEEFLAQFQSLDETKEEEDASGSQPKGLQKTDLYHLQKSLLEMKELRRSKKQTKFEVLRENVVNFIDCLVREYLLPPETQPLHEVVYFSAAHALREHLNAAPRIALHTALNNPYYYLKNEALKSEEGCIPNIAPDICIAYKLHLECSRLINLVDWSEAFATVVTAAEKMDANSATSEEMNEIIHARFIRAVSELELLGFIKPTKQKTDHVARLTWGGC
inactive: [8] 0.161 | [9] -0.007 | [10] 0.03 | [11] -0.16 | volasertib 0.003 | [12] 0.185 | [13] -0.06

ORC1 (UniProt Q13415)
inactive: [6] 0.185

NDUFAF5 (UniProt Q5TEU4)
Chain of UniProt Q5TEU4 (Q5TEU4 whole entry, looked up): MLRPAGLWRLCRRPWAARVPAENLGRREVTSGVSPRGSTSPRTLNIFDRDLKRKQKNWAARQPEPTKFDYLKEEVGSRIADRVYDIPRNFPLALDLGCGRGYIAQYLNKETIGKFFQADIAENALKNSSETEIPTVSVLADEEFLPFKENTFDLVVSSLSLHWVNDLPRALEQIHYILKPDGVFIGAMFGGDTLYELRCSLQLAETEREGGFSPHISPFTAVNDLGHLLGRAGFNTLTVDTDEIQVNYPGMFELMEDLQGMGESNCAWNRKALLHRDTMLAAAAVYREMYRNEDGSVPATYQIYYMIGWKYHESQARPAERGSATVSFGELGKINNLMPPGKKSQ
inactive: ibrutinib -0.007 | [8] 0.021 | ralimetinib -0.011 | [1] -0.008 | [2] -0.029 | [3] 0.043 | [4] 0.076 | [5] -0.026 | [10] -0.048 | vemurafenib -0.015 | [11] 0.007 | barasertib -0.032 | [6] 0.127 | volasertib 0.04 | [7] -0.103 | [12] -0.052 | [13] 0.035 | saracatinib 0.179 | sotrastaurin 0

NR2C2 isoform 2 (UniProt P49116)
Chain of UniProt P49116 (P49116 whole entry, looked up): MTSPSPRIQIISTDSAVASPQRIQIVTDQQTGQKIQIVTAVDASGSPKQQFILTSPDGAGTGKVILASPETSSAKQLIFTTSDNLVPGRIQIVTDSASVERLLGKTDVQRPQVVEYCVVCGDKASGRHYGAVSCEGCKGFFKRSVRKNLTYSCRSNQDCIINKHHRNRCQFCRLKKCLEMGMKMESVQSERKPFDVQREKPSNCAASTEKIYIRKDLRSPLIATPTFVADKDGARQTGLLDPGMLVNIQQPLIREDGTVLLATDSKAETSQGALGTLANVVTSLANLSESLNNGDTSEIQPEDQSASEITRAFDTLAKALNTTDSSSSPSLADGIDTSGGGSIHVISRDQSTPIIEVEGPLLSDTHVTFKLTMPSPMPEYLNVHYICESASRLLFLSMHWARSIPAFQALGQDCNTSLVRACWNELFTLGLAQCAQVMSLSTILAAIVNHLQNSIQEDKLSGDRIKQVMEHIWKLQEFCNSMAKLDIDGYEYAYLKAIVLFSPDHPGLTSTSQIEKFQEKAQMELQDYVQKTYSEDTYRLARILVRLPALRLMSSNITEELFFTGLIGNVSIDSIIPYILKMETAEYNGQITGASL
inactive: ibrutinib 0.069 | [8] -0.081 | ralimetinib 0.014 | [1] 0 | [2] -0.03 | [3] -0.064 | [4] 0.044 | [5] -0.019 | [10] -0.086 | vemurafenib -0.087 | [11] 0.049 | barasertib 0.017 | [6] -0.091 | volasertib -0.001 | [7] 0.003 | [12] 0.075 | [13] -0.074 | saracatinib -0.058 | sotrastaurin 0.002

NFATC4 isoform 2 (UniProt Q14934)
Chain of UniProt Q14934 (Q14934 whole entry, looked up): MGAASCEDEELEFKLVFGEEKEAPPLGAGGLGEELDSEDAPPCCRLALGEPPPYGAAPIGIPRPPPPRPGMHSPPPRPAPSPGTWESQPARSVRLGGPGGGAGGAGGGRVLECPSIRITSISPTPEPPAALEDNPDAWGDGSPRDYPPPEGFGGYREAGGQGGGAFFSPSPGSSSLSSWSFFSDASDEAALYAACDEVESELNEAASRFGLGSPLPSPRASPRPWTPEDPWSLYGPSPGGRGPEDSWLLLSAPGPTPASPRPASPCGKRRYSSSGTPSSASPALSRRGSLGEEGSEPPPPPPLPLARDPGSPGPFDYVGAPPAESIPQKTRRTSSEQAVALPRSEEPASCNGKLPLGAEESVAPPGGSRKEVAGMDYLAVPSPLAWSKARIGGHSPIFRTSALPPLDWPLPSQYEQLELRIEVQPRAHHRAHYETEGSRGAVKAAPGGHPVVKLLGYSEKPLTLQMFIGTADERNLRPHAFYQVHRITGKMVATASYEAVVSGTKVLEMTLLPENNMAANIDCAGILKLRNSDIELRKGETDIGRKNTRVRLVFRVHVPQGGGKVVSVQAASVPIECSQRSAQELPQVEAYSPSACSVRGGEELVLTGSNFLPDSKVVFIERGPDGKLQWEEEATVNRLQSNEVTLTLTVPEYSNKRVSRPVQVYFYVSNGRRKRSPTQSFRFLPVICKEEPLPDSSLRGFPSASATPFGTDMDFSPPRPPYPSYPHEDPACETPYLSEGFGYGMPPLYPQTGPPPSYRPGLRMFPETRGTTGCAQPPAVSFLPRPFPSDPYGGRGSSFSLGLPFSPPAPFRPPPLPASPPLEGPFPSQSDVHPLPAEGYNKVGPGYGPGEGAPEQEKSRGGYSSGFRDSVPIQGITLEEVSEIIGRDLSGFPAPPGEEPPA
inactive: ibrutinib -0.053 | [8] -0.075 | [9] -0.067 | [3] -0.057 | [4] 0.125 | [10] -0.063 | vemurafenib 0.081 | [11] -0.013 | barasertib 0.059 | [6] -0.05 | volasertib -0.004 | [12] 0.053 | [13] 0.068 | saracatinib 0.044 | sotrastaurin 0.026

NUMB isoform 2 (UniProt P49757)
Chain of UniProt P49757 (P49757 whole entry, looked up): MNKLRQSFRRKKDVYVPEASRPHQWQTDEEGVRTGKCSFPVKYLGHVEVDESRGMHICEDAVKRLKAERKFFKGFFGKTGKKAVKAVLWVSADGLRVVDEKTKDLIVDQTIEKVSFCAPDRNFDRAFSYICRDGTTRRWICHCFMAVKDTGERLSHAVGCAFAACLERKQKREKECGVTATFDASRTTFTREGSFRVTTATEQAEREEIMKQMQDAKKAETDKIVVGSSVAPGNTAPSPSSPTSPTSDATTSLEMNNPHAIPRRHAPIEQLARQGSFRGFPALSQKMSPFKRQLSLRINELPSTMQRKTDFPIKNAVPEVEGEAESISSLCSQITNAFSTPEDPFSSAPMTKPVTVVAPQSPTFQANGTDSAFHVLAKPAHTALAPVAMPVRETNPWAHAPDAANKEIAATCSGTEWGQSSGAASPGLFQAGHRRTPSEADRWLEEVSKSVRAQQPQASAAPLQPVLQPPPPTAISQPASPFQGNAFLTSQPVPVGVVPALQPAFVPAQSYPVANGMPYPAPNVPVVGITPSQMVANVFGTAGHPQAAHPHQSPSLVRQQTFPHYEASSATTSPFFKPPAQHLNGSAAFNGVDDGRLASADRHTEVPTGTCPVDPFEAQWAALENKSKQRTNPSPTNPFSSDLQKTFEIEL
inactive: ralimetinib 0.059 | [1] 0.12 | [9] 0.154 | [3] -0.245 | [5] -0.062 | [7] -0.146 | saracatinib -0.04

NAA16 (UniProt Q6N069)
Chain of UniProt Q6N069 (Q6N069 whole entry, looked up): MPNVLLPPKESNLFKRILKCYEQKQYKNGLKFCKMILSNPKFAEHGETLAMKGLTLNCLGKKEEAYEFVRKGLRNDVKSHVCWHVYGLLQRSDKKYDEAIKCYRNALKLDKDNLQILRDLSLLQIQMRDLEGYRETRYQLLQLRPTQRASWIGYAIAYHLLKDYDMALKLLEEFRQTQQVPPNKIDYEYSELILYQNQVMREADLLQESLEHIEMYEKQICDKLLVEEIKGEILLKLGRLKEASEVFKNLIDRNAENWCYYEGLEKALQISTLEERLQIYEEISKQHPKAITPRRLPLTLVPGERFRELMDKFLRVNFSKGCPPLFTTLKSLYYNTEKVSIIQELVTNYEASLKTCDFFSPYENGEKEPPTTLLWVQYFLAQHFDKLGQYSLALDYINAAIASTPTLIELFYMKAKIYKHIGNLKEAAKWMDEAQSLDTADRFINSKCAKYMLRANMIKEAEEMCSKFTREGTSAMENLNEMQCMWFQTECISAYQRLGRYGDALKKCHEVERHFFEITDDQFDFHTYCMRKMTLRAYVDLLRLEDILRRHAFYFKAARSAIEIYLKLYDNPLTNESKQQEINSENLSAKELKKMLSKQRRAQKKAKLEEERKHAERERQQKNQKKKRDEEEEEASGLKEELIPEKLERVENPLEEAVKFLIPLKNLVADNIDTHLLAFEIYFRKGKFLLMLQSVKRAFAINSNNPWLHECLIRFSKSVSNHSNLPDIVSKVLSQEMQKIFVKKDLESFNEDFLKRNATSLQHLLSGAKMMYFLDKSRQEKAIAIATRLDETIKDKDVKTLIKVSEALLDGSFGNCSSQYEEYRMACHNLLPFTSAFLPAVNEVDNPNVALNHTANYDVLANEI
inactive: ibrutinib -0.047 | [8] 0.097 | ralimetinib -0.179 | [1] 0.085 | [9] 0.092 | [3] 0.105 | [5] 0.147 | [10] 0.062 | [11] -0.048 | barasertib 0.246 | [6] -0.049 | volasertib -0.078 | [7] 0.057 | saracatinib -0.012
active: vemurafenib 0.902
